Screening results from PubChem.
Giardia killer: Giardia lamblia killing. activity change, % at 7.66 µM, hits read low. AID 540267. 340,000 compounds, 0.15% hits. Giardia lamblia trophozoite viability; in the data active means activity change below about -80%; inconclusive means between about -30% and that limit;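 further: parasites exposed to compound for two days anaerobically before the ATP read; on the % scale 0 is the no-effect control and ±100 the full control effect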
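Giardia lamblia trophozoites (100 cells/well) were incubated with compounds for 48 h at 37 deg C under anaerobic conditions. Viability was read as ATP content by one-step luminescence after 15-30 min at room temperature.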
IL2 activator: IL-2 activation; AID 652025; IL-2 activation reporter assay, cell-based qHTS; stimulated with anti-CD3/CD4/CD28 beads; in transgenic mouse T cells; 360,000 compounds, 0.065% hits; activation, % (series mostly up to about 46 µM); in the data active means activation above about 50%; inconclusive means mostly about 30% to 49%; further: 0% is about no effect
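Unstimulated transgenic mouse T cells; 60-min compound exposure; bead-based TCR/CD4/CD28 stimulation; 18 h culture, 37 degrees C; dual fluorescence (EGFP, DsRed) plate cytometry.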
RXFP1 antagonist: blocks the human relaxin receptor RXFP1; Q9HBX9; HEK293-RXFP1, relaxin-stimulated cAMP HTRF, 30 min; hits give low values; activity change, negative = inhibition, % at 57.5 µM; 350,000 compounds, 0.59% hits;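 active means activity change of -60% or lower, but not beyond a set lower limit; inconclusive means change between -60% and -40%, or beyond the set limit; inactive means change above -40%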; further: on the % scale 0 is the no-effect control and ±100 the full control effect
NPSR antag: neuropeptide S receptor (human) antagonism, cAMP; Q6W5P4; CHO-NPSR cells, cAMP TR-FRET, antagonist mode; Potency, µM (highest dose often 38.3 µM), for inactives: top-dose activity change, negative = inhibition, hits mostly inhibitors; 220,000 compounds, 1% hits; further: potency means the concentration at half of the fitted maximal effect; on the % scale 0 is the no-effect control and ±100 the full control effect; nearly all actives have a fitted effect of over 50% in size
Target sequence (Q6W5P4 whole entry, looked up): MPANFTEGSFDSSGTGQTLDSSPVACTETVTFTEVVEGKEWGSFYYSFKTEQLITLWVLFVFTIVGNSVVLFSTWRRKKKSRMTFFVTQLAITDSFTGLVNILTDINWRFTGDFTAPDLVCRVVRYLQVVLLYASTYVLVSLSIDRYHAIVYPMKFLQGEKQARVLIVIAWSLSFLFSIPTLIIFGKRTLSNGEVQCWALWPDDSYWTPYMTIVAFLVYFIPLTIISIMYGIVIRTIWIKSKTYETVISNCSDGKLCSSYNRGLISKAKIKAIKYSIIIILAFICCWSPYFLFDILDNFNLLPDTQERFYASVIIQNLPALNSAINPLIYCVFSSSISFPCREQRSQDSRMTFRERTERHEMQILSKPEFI
RXFP1 ag: activates the human relaxin receptor RXFP1; HEK293T-RXFP1 cAMP TR-FRET, 30 min; response scale: percent of porcine relaxin response, buffer zero; Potency, µM (doses to about 57.5 µM), for inactives: at the top dose activation, usual class: activators; 370,000 compounds, 0.3% hits; AID 2676; further: potency means the concentration at half of the fitted maximal effect; on the % scale 0 is the no-effect control and ±100 the full control effect; nearly all actives have a fitted effect of over 60% in size
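HEK293 cells stably expressing RXFP1, treated 30 min at 37C with compounds plus PDE4 inhibitor Ro 20174; cAMP measured by HTRF TR-FRET. Normalized to buffer and 29 nM porcine relaxin; EC50 by Hill fit.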
BRCA1 expr up: activators of BRCA1 expression; MCF7-BRCA1-FFLuc reporter, luminescence, 48 h; response scale: scaled: vehicle 0%, 10 µM genistein 100%; Potency, µM (highest dose often 46.1 µM), for inactives: at the highest dose activation, most hits filed as activators; 380,000 compounds, 1.1% hits; further: potency means the concentration at half of the fitted maximal effect; nearly all actives have a fitted effect of over 80% in size
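Activators of BRCA1 expression were detected as increased firefly luciferase luminescence in engineered MCF7 cells after 48 h compound incubation. Signals were scaled to genistein 10 microM as full activation.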
* = called active by the depositor; ! = repeats disagree; [ ] = remark or other dose. An excerpt weighted towards active compounds, which were near 1.9% of everything screened. Unless noted, the call rests on the fitted dose curve; in most records, active means well fitted curve in the direction sought with a large enough effect; inconclusive means small, poorly fitted or top-dose-only effect, or another doubt; inactive means no such curve, though single readings can be large; an effect the other way counts as inactive or inconclusive.

`CCN1C(=O)/C(=C/C=C2/CCCN2C)OC1=S` gave Giardia killer 9, IL2 activator -2, RXFP1 antagonist -8, NPSR antag 28%, RXFP1 ag -4% and BRCA1 expr up 7.1µM*.
COC1=CC(=Cc2c(N)n3nc(CC(=O)N4CCCCC4)sc3nc2=O)C=C(OC)C1=O was read as Giardia killer 8, IL2 activator 85*, RXFP1 antagonist 2, RXFP1 ag 5% and BRCA1 expr up 0%.
CN(C(=O)COC(=O)c1ccc([N+](=O)[O-])cc1N)c1ccccc1 was read as Giardia killer 19, IL2 activator 77*, RXFP1 antagonist -4, NPSR antag 5%, RXFP1 ag 1% and BRCA1 expr up -6%.
`CC(C)c1ccc(Nc2nc(Nc3ccc(Cl)cc3)nc(N3CCOCC3)n2)cc1` gave Giardia killer 2 and BRCA1 expr up -2%.
CCOC(=O)C1(Cc2cccc(Cl)c2)CCCN(C(=O)c2ccnn2C)C1 (stereo not given) was read as Giardia killer 1, IL2 activator -5, RXFP1 antagonist -6, RXFP1 ag 0% and BRCA1 expr up 16%.
C=C(C)COc1ccc(-c2[nH]ncc2-c2ccc(OC)cc2)c(O)c1 was read as Giardia killer 0, IL2 activator -1, RXFP1 antagonist -64*, NPSR antag -39%, RXFP1 ag 3% and BRCA1 expr up 1%.
For COc1cccc(/C=C/c2ccc3ccccc3[n+]2C)c1OC the results were BRCA1 expr up -44%.
O=C1ON=C(c2ccc(Cl)cc2)/C1=C/c1ccc(O)cc1 was read as Giardia killer 13, IL2 activator -1, RXFP1 antagonist -27, NPSR antag 6.3µM*, RXFP1 ag 0% and BRCA1 expr up -74%.
Screening CC(C)Oc1cccc(-c2cc(C(=O)NN3CCOCC3)c3ccccc3n2)c1 returned Giardia killer 5, IL2 activator -5, RXFP1 antagonist -12, RXFP1 ag 5% and BRCA1 expr up -3%.
For Cc1ccc(C)c(CN2C(=O)c3ccccc3S(=O)(=O)c3ccc(C(=O)N4CCN(c5ccccc5F)CC4)cc32)c1 the results were RXFP1 antagonist -9 and RXFP1 ag 0%.
Screening COc1ccccc1C(=O)Nc1ccc(N2CCN(S(C)(=O)=O)CC2)cc1 returned Giardia killer -25, IL2 activator -2, RXFP1 antagonist -8, NPSR antag 9%[46.1 µM], RXFP1 ag 0% and BRCA1 expr up 11µM*.
For CCOC(=O)c1cc(-c2ccc(C)cc2)nn1Cc1ccccc1 the results were RXFP1 ag 1% and BRCA1 expr up 10µM*.
For N/C(=C\c1ccccc1)c1ccncc1 the results were BRCA1 expr up 44%.
For O=[N+]([O-])c1ccccc1/C=C/c1ccnc2ccccc12 the results were BRCA1 expr up 4%.
Screening CC(=O)Nc1ccc(NC(=O)CN(C)S(=O)(=O)c2ccc3c(c2)CCC(=O)N3)cc1 returned Giardia killer -4, IL2 activator 1, RXFP1 antagonist -86*, RXFP1 ag 0% and BRCA1 expr up 3%.
O=C1c2ccccc2C(=O)N1c1nc(-c2ccc(F)cc2)cs1 was read as BRCA1 expr up 17%.
Screening Cn1cnnc1SCC(=O)Nc1ccc2nc(SCc3ccccc3F)sc2c1 returned Giardia killer 5, IL2 activator 1, RXFP1 antagonist 8, NPSR antag -4%[46.1 µM], RXFP1 ag -1% and BRCA1 expr up 4µM*.
